This note sets out measurements from PubChem BioAssay AID687016 (The Scripps Research Institute Molecular Screening Center, 2013).

The inhibition is the change of the read-out against control, counted positive when it falls.

Among all 370,000 compounds or so, about 2,800 (0.76%) were called active. Rule as the data show it: active = inhibition above about 21%; inactive = the rest. For the sample, actives were picked, then their nearest neighbours and some compounds at random.

For the test, the target named is E3 ubiquitin-protein ligase UHRF1 (Homo sapiens) (UniProt Q96T88). The experiment in a line: UHRF1 methylated DNA binding inhibitors, primary screen, counter-screen for MBD2 inhibitor project, biochemical, TR-FRET, human UHRF1, single concentration (AID 687016).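 Also: UHRF1 SRA domain binding a hemimethylated CpG hairpin DNA probe; 0% = median of test compound wells and 100% = reference inhibitor.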 Conditions: UHRF1 binding to methylated oligo, at 4.4 µM, hits give high values. (A counterscreen serves to expose hits that act by an unwanted route or on another target.)
Chain of E3 ubiquitin-protein ligase UHRF1 (Homo sapiens) (Q96T88 whole entry, looked up, the tested form may be a part): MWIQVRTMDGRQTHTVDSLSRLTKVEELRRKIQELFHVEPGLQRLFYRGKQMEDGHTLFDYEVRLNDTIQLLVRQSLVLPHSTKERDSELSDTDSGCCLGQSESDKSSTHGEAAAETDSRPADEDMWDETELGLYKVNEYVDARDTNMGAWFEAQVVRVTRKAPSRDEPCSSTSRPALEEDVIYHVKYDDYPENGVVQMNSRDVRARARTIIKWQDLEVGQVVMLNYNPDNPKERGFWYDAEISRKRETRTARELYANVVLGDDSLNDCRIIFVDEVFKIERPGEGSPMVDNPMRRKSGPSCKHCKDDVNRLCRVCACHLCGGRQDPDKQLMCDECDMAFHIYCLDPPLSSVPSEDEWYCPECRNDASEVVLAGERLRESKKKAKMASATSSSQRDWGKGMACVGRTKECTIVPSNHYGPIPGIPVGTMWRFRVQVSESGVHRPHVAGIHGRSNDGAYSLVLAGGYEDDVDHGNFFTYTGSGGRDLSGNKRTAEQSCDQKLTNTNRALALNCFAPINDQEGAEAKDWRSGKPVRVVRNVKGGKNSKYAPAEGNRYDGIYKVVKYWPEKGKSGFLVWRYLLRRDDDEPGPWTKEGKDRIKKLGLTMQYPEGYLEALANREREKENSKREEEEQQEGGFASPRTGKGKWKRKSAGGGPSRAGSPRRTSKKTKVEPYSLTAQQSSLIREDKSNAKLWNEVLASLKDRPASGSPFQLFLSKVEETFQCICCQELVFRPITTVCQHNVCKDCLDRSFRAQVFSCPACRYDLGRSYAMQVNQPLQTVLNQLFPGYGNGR
For the compound `COC(=O)[C@H](C(C)C)N(CCCc1cn(Cc2ccccc2)nn1)S(=O)(=O)c1ccc(F)cc1Br`, the inhibition was 7.41% (inactive).

Turning to `Oc1ccc(/C=C/c2c(F)cccc2F)c2cccnc12`, the inhibition is -8.09% (inactive).

With `COC(=O)c1ccc2nc(C3CCCCC3)c(Cc3cccc(F)c3)n2c1`, the inhibition was 27.9% (active).

As for `O=C(c1cccc(C(F)(F)F)c1)N1CC[C@H]2[C@H](CCCN2Cc2cc(F)cc(F)c2)C1`, the inhibition was -0.64% (inactive).

As to `Cc1ccc(-c2nc3ccc(Br)cn3c2Cc2ccccc2C(F)(F)F)cc1`, the inhibition was 2.47% (inactive).

For the compound `Cc1cc(C(=O)NNC(=O)c2cccc(S(=O)(=O)N3CCOCC3)c2)c2ccccc2n1`, the inhibition is -0.61% (inactive).

Take `O=C(CN1C(=O)NC2(CCCC2)C1=O)OCCOc1ccc(F)cc1`: the inhibition is 0.11% (inactive).

As to `O=C(Cc1cccs1)NCc1cccc(C(F)(F)F)c1`, the inhibition is 2.41% (inactive).

For the compound `Cc1c(C=O)n(C)n(-c2ccccc2)c1=O`, the inhibition was 25.1% (active).

With `Cc1ccc(Cc2cnc(N)s2)o1`, the inhibition is 53.9% (active).

Take `CC(=O)c1cccc(-c2ccc(CN3C(CC(C)C)C(=O)N(Cc4cn(CC5CCCCC5)nn4)CCS3(=O)=O)cc2)c1` (configuration not stated): the inhibition was 21% (active).

Consider `N#Cc1ccccc1CN1C(=O)S/C(=C/c2cccn2-c2cccc(C(=O)O)c2)C1=O`, for which the inhibition was 21.4% (active).

As to `N#CCC[C@H]1CC[C@]2(CCCN(Cc3ccc(Cl)cc3)C2)O1`, the inhibition is 3.52% (inactive).

Regarding `CCOC(=O)[C@]12CCCC=C1N(Cc1ccc(OC)cc1)C(=O)[C@@H]2CC(=O)N1CCOCC1`, the inhibition was -0.91% (inactive).

For the compound `CC(CN1CCCCC1)c1ccccc1` (configuration not stated), the inhibition is -1.54% (inactive).

For the compound `COc1ccc(C(=O)NCCSc2ccccc2C)cc1`, the inhibition is 0.98% (inactive).

Turning to `O=C(Nc1cc(Cl)cc(Cl)c1)OCCN1CCCC12CCC(c1ccccc1)CC2` (configuration not stated), the inhibition is -2.5% (inactive).

As to `CCOC(=O)C1(Cc2ccccc2)CCN(Cc2cn(C(C)=O)c3ccccc23)CC1`, the inhibition is -2.91% (inactive).

`S=C(NC1CCCCC1)NN1CCOCC1`: the inhibition was 32.8% (active).

Turning to `O=C(NC1CCCCN(Cc2ccc(Cl)cc2)C1=O)c1ccc(Br)cc1` (configuration not stated), the inhibition was -3.02% (inactive).

With `CCC[C@H]1C(=O)CC[C@@]23CCCN2C(=O)CCC[C@@H]13`, the inhibition was -3.81% (inactive).

For the compound `CN[C@H]1C[C@H]2c3cc(N4CCOCC4)ccc3CCN2C[C@H]1[C@H](C)O`, the inhibition is -0.07% (inactive).

Take `CCn1c(=O)n2n(c1=O)[C@@]1(C=C3CCCC[C@H]32)N=C(NC(=O)c2ccccc2)N(Cc2ccccc2)[C@H]1Cc1ccccc1`: the inhibition was 1.35% (inactive).

In the case of `Cc1cc(/C=N/n2cnnc2)c(C)n1-c1cccc(C(=O)O)c1`, the inhibition was 60% (active).

In the case of `CCC(c1ccc(NC(=O)OC(C)(C)C)cc1)c1cc(OC)cc(OC)c1` (configuration not stated), the inhibition is -0.84% (inactive).

For the compound `COc1cccc(CNC(=O)CNS(=O)(=O)c2ccc3nc(C)sc3c2)c1OC`, the inhibition was -1.45% (inactive).

On to `CC(=O)O[C@@]1(C(C)=O)CCC2[C@H]3C=C(C)C4=CC(=O)CC[C@@]4(C)C3CC[C@]21C` (some centres not stated), for which the inhibition is 2.53% (inactive).

For `O=C(NCCCc1ccccc1)C(=O)c1c[nH]c2ccccc12`, the inhibition is -1.59% (inactive).

Take `Cc1ccc(-n2c(COc3ccccc3)nnc2SCC(=O)Nc2ccc3c(c2)OCCO3)cc1`: the inhibition is 1.6% (inactive).

Turning to `Cc1cc(C)nc(NC(=S)N2CCN(c3ccc(C(F)(F)F)cn3)CC2)c1`, the inhibition was -0.11% (inactive).

`CCOC(=O)N1CCN(C(=O)C[C@@H]2C(=O)N(CCc3ccc(Cl)cc3)C3=CCCC[C@]32C(=O)OCC)CC1`: the inhibition is -0.31% (inactive).

Turning to `Brc1ccc2nc(-c3ccccc3)c(Cc3ccccc3)n2c1`, the inhibition was 11% (inactive).

For the compound `O=S1(=O)c2c(cccc2N2CC[C@H](O)C2)O[C@@H]2CCN1C2`, the inhibition was 1.23% (inactive).

In the case of `Cc1noc(C)c1NC(=O)Nc1ccc2c(c1)C(=O)N([C@H](C)CO)C[C@H](C)[C@@H](CN(C)C(=O)Nc1ccccc1)O2`, the inhibition is 22.9% (active).

`COc1cccc(NC(=O)c2cc(S(=O)(=O)N3CCc4ccccc43)cn2C)c1`: the inhibition is -1% (inactive).

Consider `Cc1ccc(-c2nnc(SCC(=O)Nc3ccc(Oc4ccccc4)cc3)n2Cc2ccco2)cc1`, for which the inhibition is -0.31% (inactive).

As for `COC(CNC(=O)[C@H](Cc1ccccc1)NC1(C(=O)NC2CCCCC2)CCCCC1)OC`, the inhibition was -1.65% (inactive).

Consider `COC(=O)Cc1csc(/N=C/c2c(O)n(-c3cccc(C(F)(F)F)c3)c(=O)c3ccccc23)n1`, for which the inhibition is 20.8% (active).

For the compound `COc1cc(/C=C/C(=O)n2cnc3ccccc32)cc(OC)c1OC`, the inhibition is 1.6% (inactive).

With `COC(=O)[C@H](C(C)C)N(CCc1cn(Cc2ccccc2)nn1)S(=O)(=O)c1ccc(F)cc1Br`, the inhibition is -0.16% (inactive).

For `CCCCNC(=O)C[C@@H]1C(=O)N(CCc2ccc(Cl)cc2)C2=CCCC[C@]21C(=O)OCC`, the inhibition is -3.97% (inactive).

Consider `COc1ccccc1C(=O)NC1CCCCN(C(C)C)C1=O` (configuration not stated), for which the inhibition is 2.58% (inactive).

With `c1ccc(CNCc2ccc(CNCc3ccccc3)cc2)cc1`, the inhibition was -2.85% (inactive).

As for `Nn1c(SCC(=O)N2c3ccccc3Sc3ccccc32)nnc1-c1n[nH]c2c1CCC2`, the inhibition was 2% (inactive).

On to `Nc1ncnc2c1ncn2C1OC(CO)CC1O` (configuration not stated), for which the inhibition was 60.9% (active).

In the case of `CN1C[C@]2(C=C3CCCCC3n3c(=O)n(-c4ccccc4)c(=O)n32)N=C1NC(=O)c1ccccc1` (some centres not stated), the inhibition was -2.02% (inactive).

As to `O=C(C1CCCN1S(=O)(=O)c1ccccc1)N1CCc2ccccc2C1` (configuration not stated), the inhibition is 1.67% (inactive).

As for `O=C(OC12CCCN(C1)/C(=C/c1cccnc1)C2)C1CCCC1` (configuration not stated), the inhibition was -1.46% (inactive).

In the case of `CC(C)(C)c1cc(=O)n2c(nc3ccccc32)[nH]1`, the inhibition was 0.39% (inactive).

On to `COc1ccc(-c2cc(-c3nnc(SCc4ccc([N+](=O)[O-])cc4)n3N)[nH]n2)cc1`, for which the inhibition is -1.01% (inactive).

With `CC(=O)c1cccc(-c2cnc3c(NC=O)cc(-c4ccc(N(C)C)cc4)cn23)c1`, the inhibition was 31.6% (active).

`O=C(COC(=O)c1ccccc1C(=O)N1CCN(c2ccccc2)CC1)NCc1ccccc1`: the inhibition is -3.11% (inactive).

Consider `CCOC(=O)C1CCN(C(=O)C(C)(C)NC(=O)Nc2ccc(F)c(F)c2)CC1`, for which the inhibition was 2.59% (inactive).

Take `COC(=O)C1CN(CC(C)C)CCS(=O)(=O)N1Cc1ccc(F)cc1` (configuration not stated): the inhibition was 0.32% (inactive).

With `COc1cccc(CSc2nnc(-c3cccnc3)n2Cc2ccccc2)c1`, the inhibition is -0.03% (inactive).

Consider `CCN(Cc1ccccc1)C(=O)CSc1nc(C)cc2c1C(=O)OC2`, for which the inhibition was 26% (active).

As to `COC(=O)[C@]12C[C@H](CC(=O)NCCCN3CCCC3=O)C(=O)N(CCc3ccc(OC)c(OC)c3)C1=C[C@H](COCc1ccccc1)O[C@@H]2C`, the inhibition was -1.34% (inactive).

Take `COc1ccc(-c2[nH][nH]c(=O)c2NC(=O)c2ccc([N+](=O)[O-])cc2)cc1`: the inhibition was -5.21% (inactive).

`COC(=O)[C@]1(C#N)CC(=O)N(CC2CCCCC2)[C@@H]1c1ccccc1`: the inhibition is 5.42% (inactive).

For `Clc1ccc(-n2c(SC/C=C/c3ccccc3)nnc2-c2ccco2)cc1`, the inhibition is 0.89% (inactive).

Take `CCCc1nc2c3ccccc3ccn2c1Cc1ccccc1C(F)(F)F`: the inhibition is 22.9% (active).

For `Cc1cc(/C=N/n2cnnc2)c(C)n1-c1ccc2ncccc2c1`, the inhibition was 0.89% (inactive).

On to `CCOc1cc(N2CCOCC2)c(OCC)cc1NC(=O)c1cc(C)nc2ccccc12`, for which the inhibition was 23.5% (active).

With `COc1ccc(C(=O)CSc2nnc(-c3cnccn3)n2-c2ccc(C)cc2)cc1`, the inhibition is 0.05% (inactive).

Take `C[C@@H](NC(=O)c1ccccc1OCC(=O)Nc1ccc(I)cc1)C(=O)N(C)Cc1ccccc1`: the inhibition is 0.7% (inactive).

For the compound `CCOC(=O)/C(=N\Nc1cc(Cl)ccc1Cl)N1CCN(C)CC1`, the inhibition was -0.04% (inactive).

Turning to `O=c1ccc2c(-c3ccccc3S(=O)(=O)O)c3ccc(O)c(O)c3oc-2c1O`, the inhibition is 82.5% (active).

In the case of `O=C(COc1cccc(Cl)c1)NCc1ccccc1`, the inhibition was 36% (active).

Take `C[C@@H]1COc2cccc(N3CCCC3)c2S(=O)(=O)N1C`: the inhibition was 0.4% (inactive).

Regarding `C=C(C)C#CC(Cc1ccccc1)N(CC1CC1)/C(N)=N/C(=O)OCc1ccccc1` (configuration not stated), the inhibition is -3.18% (inactive).

Consider `CCCn1c(NC(=O)C23CC4CC(CC(O)(C4)C2)C3)nc2ccccc21`, for which the inhibition is 21% (active).

As to `O=C(Nc1ccc(Br)cc1)OCCN1C(=O)CCC12CCC(c1ccccc1)CC2` (configuration not stated), the inhibition is -4.19% (inactive).

In the case of `COc1ccc(/C=C2\CC3(OC(C)=O)CCCN2C3)cc1` (configuration not stated), the inhibition is -2.63% (inactive).

Turning to `Cc1ccccc1CSc1nnc(CCCCCNC(=O)OC(C)(C)C)o1`, the inhibition was 0.59% (inactive).

For `CCCCCN1CCCCC(NC(=O)C(C)CCC)C1=O` (configuration not stated), the inhibition is -0.32% (inactive).

For the compound `COC(=O)[C@]12C[C@H](CC(=O)N3CCN(C(=O)C4CC4)CC3)C(=O)N(CCC3=CCCCC3)C1=C[C@H](C(C)C)O[C@@H]2C1CC1`, the inhibition was -0.03% (inactive).

On to `Cc1cc(C)c(C#N)c(SCC(=O)NN2CC(=O)N(c3ccccc3F)CC2=O)n1`, for which the inhibition is 1.74% (inactive).

Turning to `CCOc1cc2[nH]c(=S)n(CCN3CCCCC3C)c(=O)c2cc1OCC` (configuration not stated), the inhibition is 66% (active).

With `Nn1c(SCC(=O)Nc2cccc3ccccc23)nnc1-c1cc(-c2ccc(F)cc2)n[nH]1`, the inhibition was -1.05% (inactive).

Take `CCOc1ccc(NC(=O)COc2ccc(S(=O)(=O)N3CCCC3)cc2)cc1`: the inhibition was 1.66% (inactive).

On to `CCN(CC(=O)Nc1ccc(NC(C)=O)cc1)C(=O)C1CC(=O)N(Cc2ccc(C)cc2)C1` (configuration not stated), for which the inhibition was 21.3% (active).

For the compound `COC(=O)[C@]12C[C@H](CC(=O)N3CCOCC3)C(=O)N(Cc3ccc(Cl)cc3Cl)C1=C[C@H](C(C)C)O[C@@H]2C1CC1`, the inhibition is -0.21% (inactive).
